In the supplement of paper PMC10849652:
About 8,800 targets were measured; listed, in parts, are those with a hit and a random draw of the rest. About 0.5% of all pairs of compound and target were hits. A number with no mark means an inactive call.

Columns and labels:
Test in all cases: log2 fold change, soluble protein after heating vs DMSO (PISA); higher = thermal stabilisation; K562 lysate, 10 uM; active = over 0.2 and 3.5 SD of the protein, either way, in both replicates (recomputed)
[1] = compound: Cc1cn(-c2cc(NC(=O)c3ccc(C)c(Nc4nccc(-c5cccnc5)n4)c3)cc(C(F)(F)F)c2)cn1 [nilotinib]
Outline: (§1)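 The values are log-two fold changes in thermal stability compared with solvent controls and come from duplicates. They were obtained by TMTpro 16plex LC-MS/MS, with channel sums equalised, on the supernatant after 21,000xg for 90 min. That supernatant came from crude K562 extract at 1 mg/mL protein treated with 10 μM compound for 30 min, heated for 3 min across 48°C-58°C, pooled and brought to 0.5% NP-40 at 4°C.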

[2] = compound: Cc1nc(Nc2n[nH]c3c2CN(C(=O)N[C@H](CN(C)C)c2ccccc2)C3(C)C)c2sccc2n1
Outline: as §1

[3] = compound: Cc1nc(Nc2ncc(C(=O)Nc3c(C)cccc3Cl)s2)cc(N2CCN(CCO)CC2)n1 [dasatinib]
Outline: as §1

[4] = compound: Cc1ncc(-c2ccnc(Nc3ccc(S(C)(=O)=O)cc3)n2)n1C(C)C
Outline: as §1

[5] = compound: Cn1cc(-c2ccc3c(c2)CCN3C(=O)Cc2cccc(C(F)(F)F)c2)c2c(N)ncnc21
Outline: as §1

[6] = compound: Cn1cc(CNCC2CCN(c3ncc(C(=O)NO)cn3)CC2)c2ccccc21 [quisinostat]
Outline: as §1

[7] = compound: Cn1cncc1[C@@](N)(c1ccc(Cl)cc1)c1ccc2c(c1)c(-c1cccc(Cl)c1)cc(=O)n2C [tipifarnib]
Outline: as §1

[8] = compound: NC(=O)Nc1cc(-c2cccc(F)c2)sc1C(=O)N[C@H]1CCCNC1
Outline: as §1

[9] = compound: NC(=O)c1cnc(N[C@@H]2CCCC[C@@H]2N)nc1Nc1cccc(-n2nccn2)c1
Outline: as §1

[10] = compound: NC1(c2ccc(-c3nc4ccn5c(=O)[nH]nc5c4cc3-c3ccccc3)cc2)CCC1
Outline: as §1

[11] = compound: NCC(=O)Nc1ccc(-n2nc(C(F)(F)F)cc2-c2ccc3c(ccc4ccccc43)c2)cc1
Outline: as §1

[12] = compound: O=C(CCCCCCC(=O)Nc1ccccc1)NO [vorinostat]
Outline: as §1

[13] = compound: O=C(O)c1ccc2c(c1)nc(Nc1cccc(Cl)c1)c1ccncc12 [silmitasertib]
Outline: as §1

[14] = compound: O=C1NC(=O)C(c2cnc3ccccn23)=C1c1cn2c3c(cc(F)cc13)CN(C(=O)N1CCCCC1)CC2
Outline: as §1

[15] = compound: c1cn2cc(-c3ccc4cn[nH]c4c3)nc(Nc3ccc(N4CCOCC4)cc3)c2n1 [entospletinib]
Outline: as §1

UniProt Q68CZ6, sequence (Q68CZ6 whole entry, looked up): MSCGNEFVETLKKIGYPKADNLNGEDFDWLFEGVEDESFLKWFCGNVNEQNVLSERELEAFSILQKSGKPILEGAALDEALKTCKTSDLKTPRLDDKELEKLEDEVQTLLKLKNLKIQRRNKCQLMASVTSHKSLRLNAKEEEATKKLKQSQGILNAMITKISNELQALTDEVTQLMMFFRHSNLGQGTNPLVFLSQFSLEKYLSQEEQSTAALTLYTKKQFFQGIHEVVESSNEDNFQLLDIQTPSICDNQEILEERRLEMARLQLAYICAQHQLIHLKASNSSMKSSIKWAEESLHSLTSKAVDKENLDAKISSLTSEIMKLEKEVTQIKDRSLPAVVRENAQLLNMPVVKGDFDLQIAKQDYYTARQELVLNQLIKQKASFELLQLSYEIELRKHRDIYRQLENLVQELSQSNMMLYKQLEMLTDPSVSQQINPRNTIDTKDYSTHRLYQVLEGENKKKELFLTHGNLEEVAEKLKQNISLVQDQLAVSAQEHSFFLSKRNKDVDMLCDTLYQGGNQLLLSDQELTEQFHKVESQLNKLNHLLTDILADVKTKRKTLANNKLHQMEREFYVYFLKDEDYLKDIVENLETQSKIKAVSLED
UniProt Q9P107, sequence (Q9P107 whole entry, looked up): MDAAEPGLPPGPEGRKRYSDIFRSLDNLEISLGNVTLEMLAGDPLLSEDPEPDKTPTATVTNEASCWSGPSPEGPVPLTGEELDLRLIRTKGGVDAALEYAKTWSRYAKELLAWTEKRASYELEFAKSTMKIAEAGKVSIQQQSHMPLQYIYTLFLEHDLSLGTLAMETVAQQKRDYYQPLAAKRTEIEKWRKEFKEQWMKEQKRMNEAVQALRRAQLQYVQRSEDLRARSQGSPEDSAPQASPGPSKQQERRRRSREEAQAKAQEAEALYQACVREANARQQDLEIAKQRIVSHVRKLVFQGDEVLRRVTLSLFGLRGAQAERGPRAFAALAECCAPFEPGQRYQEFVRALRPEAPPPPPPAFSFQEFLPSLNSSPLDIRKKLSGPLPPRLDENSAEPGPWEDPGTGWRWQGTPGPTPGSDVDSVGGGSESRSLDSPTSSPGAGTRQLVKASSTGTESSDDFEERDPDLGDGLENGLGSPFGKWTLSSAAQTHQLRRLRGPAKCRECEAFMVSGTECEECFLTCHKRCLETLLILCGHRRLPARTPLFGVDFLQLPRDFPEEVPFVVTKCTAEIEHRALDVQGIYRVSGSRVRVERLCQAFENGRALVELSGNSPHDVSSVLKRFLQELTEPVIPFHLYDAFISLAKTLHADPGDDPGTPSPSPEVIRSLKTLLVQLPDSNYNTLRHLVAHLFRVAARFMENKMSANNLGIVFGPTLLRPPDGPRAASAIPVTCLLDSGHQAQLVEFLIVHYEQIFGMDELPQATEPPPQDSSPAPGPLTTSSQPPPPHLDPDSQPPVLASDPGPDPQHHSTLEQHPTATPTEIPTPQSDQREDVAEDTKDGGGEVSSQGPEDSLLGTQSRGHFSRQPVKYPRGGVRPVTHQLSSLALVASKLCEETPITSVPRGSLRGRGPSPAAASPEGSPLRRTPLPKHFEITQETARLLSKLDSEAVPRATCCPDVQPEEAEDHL
UniProt Q7Z4Q2, sequence (Q7Z4Q2 whole entry, looked up): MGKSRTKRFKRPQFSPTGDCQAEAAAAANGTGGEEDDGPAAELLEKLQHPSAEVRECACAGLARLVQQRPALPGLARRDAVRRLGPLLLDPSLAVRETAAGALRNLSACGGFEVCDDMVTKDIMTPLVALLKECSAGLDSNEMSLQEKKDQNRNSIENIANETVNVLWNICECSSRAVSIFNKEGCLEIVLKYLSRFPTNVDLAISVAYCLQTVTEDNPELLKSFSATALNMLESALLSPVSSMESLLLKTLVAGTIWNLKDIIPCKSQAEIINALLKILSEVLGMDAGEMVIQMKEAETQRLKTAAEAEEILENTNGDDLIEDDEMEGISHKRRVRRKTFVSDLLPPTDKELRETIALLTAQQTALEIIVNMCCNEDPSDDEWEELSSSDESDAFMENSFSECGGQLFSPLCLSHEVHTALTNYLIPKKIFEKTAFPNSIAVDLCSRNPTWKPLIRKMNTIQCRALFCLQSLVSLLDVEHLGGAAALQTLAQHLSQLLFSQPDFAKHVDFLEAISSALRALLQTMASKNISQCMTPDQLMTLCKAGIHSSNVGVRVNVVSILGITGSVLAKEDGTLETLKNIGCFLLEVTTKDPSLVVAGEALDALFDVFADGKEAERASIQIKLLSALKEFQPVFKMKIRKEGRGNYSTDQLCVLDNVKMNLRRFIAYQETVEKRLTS
UniProt P15260, sequence (P15260 whole entry, looked up): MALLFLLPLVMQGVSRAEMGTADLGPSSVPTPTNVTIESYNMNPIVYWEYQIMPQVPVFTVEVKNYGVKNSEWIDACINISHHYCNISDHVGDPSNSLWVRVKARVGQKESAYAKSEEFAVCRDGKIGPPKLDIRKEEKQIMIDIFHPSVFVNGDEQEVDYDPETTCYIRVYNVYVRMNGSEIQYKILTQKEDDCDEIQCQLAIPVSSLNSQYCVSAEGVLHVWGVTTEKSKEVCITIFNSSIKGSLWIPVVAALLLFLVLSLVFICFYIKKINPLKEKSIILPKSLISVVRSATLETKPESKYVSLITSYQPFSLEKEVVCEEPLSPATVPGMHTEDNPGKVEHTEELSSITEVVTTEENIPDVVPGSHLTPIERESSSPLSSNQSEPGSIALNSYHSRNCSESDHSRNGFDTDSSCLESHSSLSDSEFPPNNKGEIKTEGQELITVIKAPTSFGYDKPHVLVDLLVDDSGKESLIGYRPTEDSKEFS
UniProt P51617, sequence (P51617 whole entry, looked up): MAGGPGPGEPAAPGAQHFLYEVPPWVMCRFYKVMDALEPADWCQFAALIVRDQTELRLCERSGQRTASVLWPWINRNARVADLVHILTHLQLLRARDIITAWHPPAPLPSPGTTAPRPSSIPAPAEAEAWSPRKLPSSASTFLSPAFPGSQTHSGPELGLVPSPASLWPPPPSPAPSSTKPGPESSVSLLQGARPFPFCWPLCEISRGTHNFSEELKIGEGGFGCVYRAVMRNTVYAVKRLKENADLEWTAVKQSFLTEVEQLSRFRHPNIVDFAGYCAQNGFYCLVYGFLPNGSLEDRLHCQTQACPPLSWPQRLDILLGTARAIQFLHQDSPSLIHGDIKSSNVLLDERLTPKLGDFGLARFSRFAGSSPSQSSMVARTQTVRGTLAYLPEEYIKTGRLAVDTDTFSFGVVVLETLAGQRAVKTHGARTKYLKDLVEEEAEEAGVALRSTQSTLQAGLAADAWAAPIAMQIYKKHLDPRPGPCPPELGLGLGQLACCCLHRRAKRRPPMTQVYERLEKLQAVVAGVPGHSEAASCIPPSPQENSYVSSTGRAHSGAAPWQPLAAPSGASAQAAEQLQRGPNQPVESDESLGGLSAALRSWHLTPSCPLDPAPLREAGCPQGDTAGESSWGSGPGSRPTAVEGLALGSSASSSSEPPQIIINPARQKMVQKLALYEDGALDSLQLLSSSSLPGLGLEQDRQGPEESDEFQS
UniProt Q6DN03, sequence (Q6DN03 whole entry, looked up): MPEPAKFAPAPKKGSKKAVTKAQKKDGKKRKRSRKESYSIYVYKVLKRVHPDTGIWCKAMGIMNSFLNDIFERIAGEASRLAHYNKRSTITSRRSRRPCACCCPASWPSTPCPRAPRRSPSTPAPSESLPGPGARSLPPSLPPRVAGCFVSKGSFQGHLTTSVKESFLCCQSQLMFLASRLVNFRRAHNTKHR
UniProt Q99714, sequence (Q99714 whole entry, looked up): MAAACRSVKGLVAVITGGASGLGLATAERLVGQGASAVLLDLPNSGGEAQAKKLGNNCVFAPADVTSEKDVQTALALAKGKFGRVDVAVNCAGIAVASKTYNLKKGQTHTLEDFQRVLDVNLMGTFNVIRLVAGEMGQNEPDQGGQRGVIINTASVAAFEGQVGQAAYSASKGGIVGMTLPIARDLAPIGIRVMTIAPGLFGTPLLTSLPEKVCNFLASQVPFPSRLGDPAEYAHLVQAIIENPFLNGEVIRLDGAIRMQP
UniProt Q75QN2, sequence (Q75QN2 whole entry, looked up): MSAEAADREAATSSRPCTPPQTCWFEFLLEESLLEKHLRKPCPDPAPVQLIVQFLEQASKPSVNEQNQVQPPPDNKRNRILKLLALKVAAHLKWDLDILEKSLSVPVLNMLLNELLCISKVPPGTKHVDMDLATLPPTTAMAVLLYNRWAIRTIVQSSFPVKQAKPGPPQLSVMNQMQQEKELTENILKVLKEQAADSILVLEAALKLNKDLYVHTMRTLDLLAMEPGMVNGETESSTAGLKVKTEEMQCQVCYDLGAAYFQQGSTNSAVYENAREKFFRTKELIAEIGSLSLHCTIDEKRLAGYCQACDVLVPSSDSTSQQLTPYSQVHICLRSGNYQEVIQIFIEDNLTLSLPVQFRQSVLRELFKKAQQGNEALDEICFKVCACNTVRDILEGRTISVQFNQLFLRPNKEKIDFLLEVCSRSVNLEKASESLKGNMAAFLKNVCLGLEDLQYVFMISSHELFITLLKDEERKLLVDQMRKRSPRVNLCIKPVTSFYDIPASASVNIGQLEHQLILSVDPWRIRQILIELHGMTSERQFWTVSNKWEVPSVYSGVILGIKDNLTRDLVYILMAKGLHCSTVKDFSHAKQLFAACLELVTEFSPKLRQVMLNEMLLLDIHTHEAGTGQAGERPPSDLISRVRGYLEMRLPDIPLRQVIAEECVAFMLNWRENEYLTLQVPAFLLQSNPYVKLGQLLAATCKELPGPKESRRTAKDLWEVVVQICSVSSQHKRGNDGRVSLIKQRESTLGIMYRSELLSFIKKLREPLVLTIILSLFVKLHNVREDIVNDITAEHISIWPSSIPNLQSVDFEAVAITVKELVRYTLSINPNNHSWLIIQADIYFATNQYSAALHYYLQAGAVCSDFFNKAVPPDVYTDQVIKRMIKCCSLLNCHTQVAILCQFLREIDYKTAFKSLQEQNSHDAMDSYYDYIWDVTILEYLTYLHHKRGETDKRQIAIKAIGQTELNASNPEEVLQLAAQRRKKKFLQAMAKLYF
UniProt P17096, sequence (P17096 whole entry, looked up): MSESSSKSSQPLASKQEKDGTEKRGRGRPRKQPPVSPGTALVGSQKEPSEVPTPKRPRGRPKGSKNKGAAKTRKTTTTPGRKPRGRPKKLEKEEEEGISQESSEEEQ

Target	log2 fold change [1]	log2 fold change [2]	log2 fold change [3]	log2 fold change [4]	log2 fold change [5]	log2 fold change [6]	log2 fold change [7]	log2 fold change [8]	log2 fold change [9]	log2 fold change [10]	log2 fold change [11]	log2 fold change [12]	log2 fold change [13]	log2 fold change [14]	log2 fold change [15]
INTS8 (UniProt Q75QN2)	0.035	0.044	-0.072	0.049	0.021	0.003	-0.009	0.067	-0.035	-0.029	-0.012	-0.401 (active)	0.071	-0.016	0.054
HAUS3 (UniProt Q68CZ6)	0.02	-0.027	-0.075	0.008	0.003	-0.059	-0.045	0.017	-0.015	-0.038	0.007	-0.618 (active)	-0.009	0.004	0.007
GPN2 (UniProt Q9H9Y4)	-0.065	0.046	0.062	-0.009	-0.046	-0.022	0.013	-0.008	0.01	-0.034	0.006	-0.093	0.009	-0.062	0.203
H4C1 (UniProt P62805)	0.051	-0.027	-0.063	-0.033	0.048	0.137	0	-0.032	0.01	0.015	0.043	0.09	0.007	-0.038	-0.057
HSD17B10 (UniProt Q99714)	0	-0.044	-0.034	-0.001	-0.017	-0.01	0.008	0.013	-0.002	0.005	0.04	-0.826 (active)	-0.011	-0.025	-0.004
HMGA1 (UniProt P17096)	0.035	0.039	-0.012	0.014	-0.08	-0.018	0.032	-0.004	-0.025	-0.059	0.056	0.111	0.001	0.038	-0.011
IMPDH1 isoform 6 (UniProt P20839)	0.008	-0.034	-0.033	0.015	-0.006	-0.121	-0.017	-0.007	-0.008	-0.012	0.029	-0.897 (active)	-0.003	0.004	0.023
HELQ (UniProt Q8TDG4)	-0.486 (active)	-0.433 (active)	0.021	0.051	-0.028	-0.024	0.033	-0.013	0.122	0.009	-0.003	0.001	0.076	0.017	-0.103
IFNGR1 (UniProt P15260)	0.227	-0.068	-0.018	0.133	-0.125	0.047	-0.08	0.013	0.084	-0.101	0.15	0.147	-0.006	0.046	-0.042
HSPA8 (UniProt P11142)	-0.01	0.002	0.013	0.004	-0.007	0.022	0	-0.024	-0.008	0.003	-0.008	0.105	-0.009	-0.011	-0.002
GIT1 (UniProt Q9Y2X7)	0.03	-0.062	-0.05	-0.042	0.036	-0.045	-0.086	0.035	-0.007	-0.026	-0.043	-0.32 (active)	0.009	0.006	-0.005
KDM1A (UniProt O60341)	-0.009	0.007	-0.023	0.005	0.012	-0.045	-0.052	0.029	0.007	-0.026	0.01	-0.163	0.009	-0.009	0.01
HIST2H2BC (UniProt Q6DN03)	0.003	-0.021	0.051	-0.01	-0.079	-0.014	0.037	0.016	-0.01	0.058	0.018	0.133	-0.098	-0.019	-0.062
HSPA8 (UniProt E9PK54)	0.023	-0.053	-0.024	-0.021	-0.032	-0.093	-0.01	0.113	-0.033	0.004	0.068	-0.004	-0.037	-0.022	0.012
GMIP (UniProt Q9P107)	-0.094	-0.041	-0.097	-0.058	0.023	-0.012	-0.017	0.034	-0.025	-0.022	-0.018	-0.302 (active)	0.058	0.021	-0.038
INF2 (UniProt Q27J81)	-0.08	0.055	0.032	0.034	-0.013	-0.051	-0.079	0.023	0.005	-0.035	-0.023	-0.333 (active)	-0.027	0.018	-0.09
HEATR3 (UniProt Q7Z4Q2)	0.023	-0.021	-0.042	-0.031	0.062	-0.078	0.019	0.033	-0.015	0.001	-0.03	-0.5 (active)	0.013	-0.017	-0.006
IRAK1 (UniProt P51617)	-0.036	0.011	0.051	0.112	0.131	-0.145	0.016	0.373 (active)	0.005	-0.005	-0.073	-0.359 (active)	0.205	-0.014	0.232
INTS5 (UniProt Q6P9B9)	0.11	-0.093	-0.012	0.062	0.055	-0.002	0.294	0.043	-0.064	0.081	-0.045	-0.56 (active)	0.088	0.039	0.093
GSTZ1 (UniProt G3V4T6)	0.026	0.009	-0.024	-0.016	0.083	0.016	0.014	0.029	-0.012	-0.007	0.088	0.167	-0.002	-0.015	-0.031
INTS7 (UniProt Q9NVH2)	-0.02	-0.014	-0.004	-0.009	-0.008	-0.071	0.037	0.088	0.032	-0.002	0.017	-0.149	-0.011	0.189	0.03
